Pf Dd2 growth = qHTS Primary assay for Inhibitors of Plasmodium falciparum Dd2 growth in vitro; P. falciparum Dd2 growth, SYBR Green, 72 h; actives 4.3% (n = 120,000); Potency, µM (titrated, usually from 28.9 µM), without a hit: at the top dose activity, negative = inhibition, most hits filed as inhibitors; AID 1347417, 2020; active = well fitted inhibition curve with a large enough effect;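 note: plate controls were DMSO vehicle for no effect and reference drug for full effect; nearly all actives have a fitted effect of over 65% in size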
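Readout: SYBR Green fluorescence, 485 nm excitation, 535 nm emission, after ~16 h lysis at 37C. Before that, Dd2-infected red cells (2.5% hematocrit) grew 72 h with compound, 29 uM top final concentration.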
Starred values were filed as active, the others as inactive; i = inactive; [ ] = another dose, or the depositor's remark. Many of the other results were omitted from the sample, so hits are more common in it than they were. Potency is the fitted concentration of half-maximal effect.

SMILES	Pf Dd2 growth
O=C1CN(C(=O)Nc2ccccc2Cl)C(c2ccccc2)c2c(sc3c2CCCC3)N1 (configuration not stated)	10µM*
COc1ccc(-c2ccc3c(N)c(C(=O)Nc4cc(F)ccc4C)sc3n2)cc1	22%
Cn1c(=O)c2c(ncn2Cc2ccc(Cl)cc2)n(C)c1=O	-8%
COCCc1nncn1C1CCN(C(=O)c2cc(C)cc(C)c2)CC1	-5%
COc1ccc(CC(=O)N2CC(CO)C3(CCNCC3)C2)cc1 (configuration not stated)	29%
CN1CCN(c2ccc(-c3cc4c(ccn4C)c(C(=O)NCc4cccnc4)n3)cc2)CC1	6.3µM*
O=C(NCCc1ccccc1F)c1cc(Br)cn2ccnc12	i
CCOc1ccc2oc(=O)cc(CN3CCN(Cc4ccc(C)cc4)CC3)c2c1	i
CN1CCN(Cc2nc(C3(O)CCN(CC4CCCCC4)CC3)cs2)CC1	10µM*
CCCNC(=O)N1[C@H]2CC[C@@H]1c1cnc(-c3ccccc3)nc1C2	-9%
COc1ccccc1NC(=O)Cn1c(=O)n(-c2cccc(Cl)c2)c(=O)c2sc3ccccc3c21	i
COc1ccc(C)cc1-c1ccc(COc2ccc3c(cnn3CCC(=O)O)c2)cc1	i
O=C(c1ccccc1F)N1CCCC(c2noc(COc3ccccc3)n2)C1 (configuration not stated)	-6%
COc1ccc(CNC(=O)C[C@@H]2C[C@H]3O[C@H](CNCc4ccc(F)cc4)[C@@H](O)[C@H]3O2)cc1	21%
O=C(Nc1ccc([C@@H](O)[C@H]2COCC(=O)N2CC2CCCCC2)cc1)C1CC1	2%[44.1 µM]
COCCN(CCOC)CC[C@@H]1CC[C@H](O)[C@@H](C(=O)Nc2ccccc2)O1	16µM*
CCOC(=O)c1c(C)oc2nc(C)nc(NCc3ccccc3OCC)c12	8.9µM*
COc1cccc(C(=O)N2CCC3(CC2)N=C(c2cccc(Br)c2)NO3)c1	-23%
O=C(c1c(OCC2CC2)cc(=O)n2c1CCCCC2)N1CCN(c2ccccn2)CC1	9%
O=C1CCC2(CCN(C(=O)c3cccs3)CC2)CN1CCc1ccncc1	-10%
COc1ccccc1NC(=O)C1=C(C)Nc2c(C(=O)Nc3ccc(F)cc3)cnn2C1c1ccc(Cl)cc1 (configuration not stated)	8.9µM*
O=C(c1ccoc1)N1CCC2(CC1)CC(OCC1CC1)CCO2 (configuration not stated)	-18%
O=C(NCCc1c[nH]c2ccc(Cl)cc12)C1CC(=O)N(c2n[nH]c3ccccc23)C1 (configuration not stated)	-1%
CC(C)Oc1ccc(CNC(=O)c2noc(-c3ccc(F)cc3)n2)cc1	1%
Cc1cc(C(=O)NCC2(COc3cccnc3)C[C@@H](O)[C@@H](O)C2)no1 (some centres not stated)	i
SMILES	Pf Dd2 growth
COc1ccccc1CCN1Cc2cc(NC(=O)Cc3cccs3)ccc2OC(C)C1=O (configuration not stated)	11µM*
CCc1ccccc1NC(=O)Cn1c(=O)ccc2cc(S(=O)(=O)N3CCCC3)ccc21	10%
CC(C)n1nc(OC(C)(C)C(=O)NC2CCC(O)CC2)c2cc(CN3CCOCC3)ccc21 (configuration not stated)	19%
O=c1c2c(CO)c(-c3ccccc3)nn2ccn1Cc1cccc(F)c1	i
Cc1ncc2n1C(=O)N(C1CCN(Cc3cccn3C)CC1)C2	12%[44.1 µM]
CC(C)CN1C(=O)c2cccn2CC1C(=O)NCCCN1CCCC1=O (configuration not stated)	39%
CCc1cccc(C)c1NC(=O)Cn1ccn2nc3c(c2c1=O)CCCCC3	6%
O=C1NC(=NC2CCCCC2)C2(CCN(Cc3ccsc3)C2)N1c1cc(F)cc(F)c1 (configuration not stated)	6%
CCOC(=O)N1CCc2c(sc3c2c(=O)n(-c2ccc(CC)cc2)c(=O)n3CC(=O)c2ccc(F)cc2)C1	7.9µM*
CC(C)NC(=O)C1Cn2cccc2C(=O)N1 (configuration not stated)	38%
CC(C)Cc1cc(C(=O)NCC2CCN(c3cnn(C)c(=O)c3)C2)no1 (configuration not stated)	i
Cc1c(C(=O)OC2CCCC2)[nH]c2c1C(=O)CC(c1ccc(C(C)(C)C)cc1)C2 (configuration not stated)	-18%
COc1ccccc1CNC(=O)c1ccc2c(c1)CCN2S(=O)(=O)c1ccccc1	-16%
COc1ccccc1CC(=O)N1CCCc2ncc(C(=O)Nc3cccc(Cl)c3)cc21	2.5µM*
COCC(=O)N(C1CCOCC1)C1CCN(C(=O)Cc2cccc(OC)c2)CC1	14%
COc1cccc(NC(=O)C2CCN(S(=O)(=O)c3ccc4[nH]c5c(c4c3)CCCCC5)CC2)c1	i
CC(=O)Nc1ccc(CN2C[C@@H](F)[C@@H](OCc3nc4cc(C)c(C)cc4[nH]3)C2)cc1	11µM*
O=C(Nc1ccccc1)Nc1ccc(=O)n2c1[C@@H]1C[C@@H](CN(S(=O)(=O)c3ccccc3)C1)C2	i
CCN1Cc2ccccc2NC(=O)C12CCNC2 (configuration not stated)	-19%
O=S(=O)(c1ccc(-c2csc(=Nc3ccc(OC(F)(F)Cl)cc3)n2CCCO)cc1)N1CCCC1	11µM*

Screening results from PubChem BioAssay.
